From PubChem BioAssay (Tox21)
Records with an inconclusive call do not appear. Activity calls are given as the source filed them. Calls follow the shape of the dose curve; as a rule, active = well fitted curve in the direction sought with a large enough effect in the repeat runs; inconclusive = weak or mixed curves; inactive = no such curve, though single readings can be large; an effect the other way counts as inactive or inconclusive.

Assays:
[1] = qHTS assay to identify small molecule antagonists of the glucocorticoid receptor (GR) signaling pathway - cell viability counter screen (AID 720693); also: nearly all actives have a fitted effect of over 55% in size
[2] = qHTS assay for identifying genotoxic compounds that show differential cytotoxicity against isogenic chicken DT40 cell lines with known DNA damage response pathways - wild type cell line (AID 743012); also: nearly all actives have a fitted effect of over 60% in size; also: potency is read from the fitted curve at half-maximal effect
Summary of the method: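 Cells (DT40 wild type, 300/well) are treated with DMSO-dissolved compounds after a ~0.5 h pre-incubation and kept 40 h at 37 C/5% CO2. Viability is then measured by CellTiter-Glo luminescence following 30 min at room temperature.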

[3] = qHTS assay for identifying genotoxic compounds that show differential cytotoxicity against isogenic chicken DT40 cell lines with known DNA damage response pathways - Rev3 mutant cell line (AID 743014); also: nearly all actives have a fitted effect of over 55% in size; also: potency is read from the fitted curve at half-maximal effect
[4] = qHTS assay for identifying genotoxic compounds that show differential cytotoxicity against isogenic chicken DT40 cell lines with known DNA damage response pathways - Rad54/Ku70 mutant cell line (AID 743015); also: nearly all actives have a fitted effect of over 60% in size; also: potency is read from the fitted curve at half-maximal effect
[5] = qHTS assay to identify small molecule antagonists of the androgen receptor (AR) signaling pathway - cell viability counter screen (AID 743033; also: nearly all actives have a fitted effect of over 45% in size)
[6] = qHTS assay to identify small molecule antagonists of the androgen receptor (AR) signaling pathway using the MDA cell line - cell viability counter screen (AID 743041; also: nearly all actives have a fitted effect of over 45% in size)
Summary of the method: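 MDA-kb2 AR-luc cells (MMTV-luciferase, AR/GR responsive) treated with compounds plus R1881 agonist for 16 h at 37C. CellTiter-Fluor added at 15.5 h; fluorescence read after 30 min in the same wells.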

[7] = qHTS assay to identify small molecule antagonists of the thyroid receptor (TR) signaling pathway - cell viability counter screen (AID 743064); also: nearly all actives have a fitted effect of over 50% in size; also: potency is read from the fitted curve at half-maximal effect
Summary of the method: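 Plate GH3.TRE-Luc cells; incubate 4 h at 37 °C; add compound, then T3 to 1 nM final; incubate 23.5 h; add CellTiter-Fluor; incubate 30 min at 37 °C, 5% CO2; read fluorescence.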

[8] = target: Androgen receptor (Homo sapiens) (UniProt P10275); test: qHTS assay to identify small molecule agonists of the androgen receptor (AR) signaling pathway using the MDA cell line (AID 743040; also: nearly all actives have a fitted effect of over 20% in size)
Summary of the method: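 MDA-kb2 breast carcinoma cells carrying MMTV-luciferase (responsive to AR and GR), plated 5 h then treated 16 h with compounds at 37C, 0% CO2. Read-out was ONE-Glo luminescence after 30 min at room temperature.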

Measured: Potency

Androgen receptor (Homo sapiens), sequence (P10275 whole entry, looked up): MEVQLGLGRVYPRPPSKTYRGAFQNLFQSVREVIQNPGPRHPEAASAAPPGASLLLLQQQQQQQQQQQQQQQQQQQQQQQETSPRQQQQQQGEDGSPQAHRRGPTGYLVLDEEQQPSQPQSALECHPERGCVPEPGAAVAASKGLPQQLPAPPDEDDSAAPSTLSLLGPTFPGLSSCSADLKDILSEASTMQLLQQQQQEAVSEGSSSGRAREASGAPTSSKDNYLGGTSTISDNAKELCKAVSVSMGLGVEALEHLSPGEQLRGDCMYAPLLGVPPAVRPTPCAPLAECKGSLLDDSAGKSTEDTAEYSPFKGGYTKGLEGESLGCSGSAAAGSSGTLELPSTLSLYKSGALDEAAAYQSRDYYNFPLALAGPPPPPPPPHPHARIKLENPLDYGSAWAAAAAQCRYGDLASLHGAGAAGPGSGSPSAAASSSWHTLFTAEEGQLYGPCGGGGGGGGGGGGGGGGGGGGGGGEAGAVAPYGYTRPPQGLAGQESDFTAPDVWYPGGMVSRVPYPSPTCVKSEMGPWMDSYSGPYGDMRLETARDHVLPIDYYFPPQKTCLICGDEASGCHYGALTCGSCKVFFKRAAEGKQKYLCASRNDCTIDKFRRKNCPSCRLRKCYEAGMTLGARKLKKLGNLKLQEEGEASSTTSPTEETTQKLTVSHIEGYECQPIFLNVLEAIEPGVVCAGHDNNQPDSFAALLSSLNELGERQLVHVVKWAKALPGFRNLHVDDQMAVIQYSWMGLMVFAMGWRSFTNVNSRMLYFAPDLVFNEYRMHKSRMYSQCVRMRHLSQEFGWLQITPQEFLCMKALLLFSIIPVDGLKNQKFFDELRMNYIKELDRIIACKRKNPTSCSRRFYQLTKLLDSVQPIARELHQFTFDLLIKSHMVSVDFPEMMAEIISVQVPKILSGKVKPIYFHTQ

CC1=CCC(O)(C(C)C)CC1 (stereo unspecified)
not listed: [8]
inactive: all other assays above

[K+]
not listed: [8]
inactive: all other assays above

CN1CC(=O)N/C1=N/C(=O)Nc1cccc(Cl)c1
not listed: [8]
inactive: all other assays above

C=CCCCCCCCCC(=O)OCC
not listed: [8]
inactive: all other assays above

OCCc1ccccn1
not listed: [8]
inactive: all other assays above

CN(C)[C@@H]1C(=O)C(C(=O)NCN2CCCC2)=C(O)[C@@]2(O)C(=O)C3=C(O)c4c(O)cccc4[C@@](C)(O)C3C[C@@H]12 (stereo partly specified)
not listed: [8]
inactive: all other assays above

CC/C=C\CCOC(C)OCC (stereo unspecified)
not listed: [8]
inactive: all other assays above

CC(=O)c1ccccc1[N+](=O)[O-]
not listed: [8]
inactive: all other assays above

CCCCOCCOC(=O)CCCCCCCCC(=O)OCCOCCCC
not listed: [8]
inactive: all other assays above

N[C@@H](CCC(=O)O)C(=O)O
not listed: [8]
inactive: all other assays above

CC[N+](C)(CC)CCOC(=O)C1c2ccccc2Oc2ccccc21
not listed: [8]
inactive: all other assays above

[O-][n+]1cccc(CO)c1
not listed: [8]
inactive: all other assays above

O=S(=O)(O)c1cccc2ccccc12
not listed: [8]
inactive: all other assays above

Cc1c(N)c(=O)n(-c2ccccc2)n1C
not listed: [8]
inactive: all other assays above

Nc1ccn([C@@H]2O[C@H](CO)[C@@H](O)C2(F)F)c(=O)n1
active: [2] 15 nM | [3] 18.8 nM | [4] 18.8 nM | [7] 168 nM
inactive: [1] | [5] | [6]

CC1=C(C/C=C(\C)CCC[C@H](C)CCC[C@H](C)CCCC(C)C)C(=O)c2ccccc2C1=O
not listed: [8]
inactive: all other assays above

NCCCC(N)(C(=O)O)C(F)F (stereo unspecified)
not listed: [8]
inactive: all other assays above

CCC(C)(CCCC(C)C)OC(C)=O (stereo unspecified)
not listed: [8]
inactive: all other assays above

Nc1ccn([C@@H]2O[C@H](CO)[C@@H](O)[C@@H]2O)c(=O)n1
inactive: [1] | [5] | [6]
active: [2] 61.1 nM | [3] 43.3 nM | [4] 43.3 nM | [7] 217 nM

CCCn1cc[n+](C)c1C
not listed: [8]
inactive: all other assays above

O=S(=O)(O)c1cccc2c(S(=O)(=O)O)cccc12
not listed: [8]
inactive: all other assays above

Nc1ccccn1
not listed: [6] | [8]
inactive: all other assays above

CCOC(=O)COC(=O)c1ccccc1C(=O)OCC
not listed: [8]
inactive: all other assays above

CC(C)(CCC(=O)O)C(=O)O
not listed: [8]
inactive: all other assays above

CCCCN(CCC(=O)OCC)C(C)=O
not listed: [8]
inactive: all other assays above

CC(CO)(CO)[N+](=O)[O-]
not listed: [8]
inactive: all other assays above

CCCCc1ccc2c(n1)[C@@H](c1ccc(OC)cc1C[C@H](C)C(=O)O)[C@H](C(=O)O)[C@H]2c1ccc2c(c1)OCO2
not listed: [8]
inactive: all other assays above

Cc1ccc(C(=O)c2ccc(CC(=O)O)n2C)cc1
not listed: [5]
inactive: all other assays above

CO/N=C(\C(=O)N[C@@H]1C(=O)N2C(C(=O)O)=C(CSc3nc(=O)c(O)nn3C)CS[C@H]12)c1csc(N)n1
not listed: [8]
inactive: all other assays above

O=C(O)CNC(=O)c1ccc(CO)o1
not listed: [8]
inactive: all other assays above

CCOCC(C)O (stereo unspecified)
not listed: [8]
inactive: all other assays above
